# Assay results published in PubChem BioAssay AID1942 (Johns Hopkins Ion Channel Center, 2009).
# The whole screen tested about 2,400 compounds, of which about 580 (24%) were called active. These entries were drawn from the full list. A number with no mark means an inactive call.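 Rule for the calls: active = activity change at or above the mean plus 3 SD of buffer wells without dofetilide, per plate; inactive = the rest.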
# Target: Potassium voltage-gated channel subfamily KQT member 2 (Rattus norvegicus) (UniProt O88943)
# Test: rat KCNQ2 channel activation by compounds alone, confirmation, counter-screen for hERG block protector project, cell-based, CHO, FluxOR thallium flux (AID 1942);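 note: normalized value minus buffer-control mean plus three SD of buffer wells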
# Conditions: CHO-KCNQ2 cells, FluxOR thallium flux fluorescence; at 10 µM; hits give high values
# Potassium voltage-gated channel subfamily KQT member 2 (Rattus norvegicus), sequence (O88943 whole entry, looked up): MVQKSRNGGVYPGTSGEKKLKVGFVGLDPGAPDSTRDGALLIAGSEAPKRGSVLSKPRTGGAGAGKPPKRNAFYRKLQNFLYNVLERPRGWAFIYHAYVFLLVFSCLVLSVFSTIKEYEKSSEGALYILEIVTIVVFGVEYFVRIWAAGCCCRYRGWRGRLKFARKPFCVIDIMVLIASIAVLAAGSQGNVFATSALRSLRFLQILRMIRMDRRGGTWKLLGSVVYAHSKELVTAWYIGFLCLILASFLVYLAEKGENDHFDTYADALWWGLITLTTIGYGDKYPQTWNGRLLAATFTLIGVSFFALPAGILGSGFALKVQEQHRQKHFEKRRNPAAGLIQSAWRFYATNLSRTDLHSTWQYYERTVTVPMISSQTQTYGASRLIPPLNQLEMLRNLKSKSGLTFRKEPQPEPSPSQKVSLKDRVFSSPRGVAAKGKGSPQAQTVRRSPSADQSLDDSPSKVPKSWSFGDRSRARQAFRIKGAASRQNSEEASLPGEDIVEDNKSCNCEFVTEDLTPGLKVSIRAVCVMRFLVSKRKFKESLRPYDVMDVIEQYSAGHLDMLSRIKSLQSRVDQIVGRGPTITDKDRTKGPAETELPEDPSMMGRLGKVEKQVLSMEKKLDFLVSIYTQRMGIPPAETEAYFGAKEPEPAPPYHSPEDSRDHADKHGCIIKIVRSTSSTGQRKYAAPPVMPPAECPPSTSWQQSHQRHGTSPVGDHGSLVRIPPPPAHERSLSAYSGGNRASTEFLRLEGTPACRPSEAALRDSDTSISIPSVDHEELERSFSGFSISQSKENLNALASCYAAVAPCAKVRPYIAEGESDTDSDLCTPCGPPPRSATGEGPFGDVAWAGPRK
row,SMILES,"activity change, less the hit threshold"
1,O=C(N/N=C/c1ccc(OC(F)F)cc1)C1=COCCO1,-10.9%
2,CC1=NN(c2nc(-c3ccccc3)cs2)C(=O)C1N=Nc1ccccc1 (configuration not stated),-28%
3,Cc1cc(C(F)(F)F)c2sc(N)nc2n1,-4.4%
4,CCc1ccc(NC(=S)NC(=O)c2c(-c3ccccc3Cl)noc2C)cc1,-17.1%
5,O=C(CCCc1c[nH]c2ccccc12)Nc1ccc(S(=O)(=O)Nc2ncccn2)cc1,-22%
6,CSc1nc2c(c(=O)[nH]1)C(c1ccc(Br)cc1)CC(=O)N2 (configuration not stated),-18.9%
7,COc1ccccc1C(=O)NNC(=O)C(=O)Nc1ccc(C)c(Cl)c1,126% (active)
8,O=C(CN1C(=O)COc2ccccc21)NCCCN1CCOCC1,-8.4%
9,Cc1ccccc1NC(=O)CN1C(=O)S/C(=C\c2ccc(-c3cccc(C(=O)O)c3C)o2)C1=O,-22.4%
10,COc1ccc(-c2ccc3c(N)c(C(=O)c4ccc(OC)c(OC)c4)sc3n2)cc1,-11.8%
11,S=c1[nH]cnc2scc(-c3ccc(Cl)cc3)c12,18.2% (active)
12,Cc1cccc(NC(=S)NNC(=O)c2csc3c2CCC(C)C3)c1 (configuration not stated),-8.1%
13,C=C(C)C1CC=C(C)/C(=N/NC(=O)CCC(=O)Nc2ccccc2Cl)C1 (configuration not stated),-11.1%
14,Cc1ccccc1NC(=O)CC1S/C(=N/c2nccs2)N(C)C1=O (configuration not stated),-17.1%
15,CCCN(CC(=O)Nc1ccccc1C)C(=O)CCl,-25.4%
16,COC(=O)CSc1nnc(COc2ccc3ccccc3c2)o1,-16%
17,COCC1CCCN(C(=O)c2ccc3oc(C(C)C)nc3c2)C1 (configuration not stated),-11.7%
18,COc1ccc(C(=O)CC(=O)C(=O)Nc2ccccc2C(F)(F)F)cc1,7.4% (active)
19,CC(C)n1c(=S)[nH]c2scc(-c3cccs3)c2c1=O,97.6% (active)
20,CC(C(=O)N1CCN(c2ccc([N+](=O)[O-])cc2)CC1)N1C(=O)C2CC=CCC2C1=O (configuration not stated),-20.1%
21,COc1cc(Br)cc(/C=N/NC(=O)Cc2ccccc2)c1O,-9.1%
22,CC(O)C(NS(=O)(=O)c1ccc(Cl)cc1)C(=O)OCc1cc([N+](=O)[O-])cc2c1OCOC2 (configuration not stated),-18.1%
23,Cc1snnc1C(=O)NC(=S)Nc1ccccc1,30.3% (active)
24,COc1ccc(C(=O)NC(=S)NCCO)cc1Br,-13.1%
25,N#Cc1c(-c2ccco2)c2c([nH]c1=S)CCCC2,-16.2%
26,COc1ccc(N2C(=O)CCC(C(=O)O)C2c2ccc(F)cc2)cc1 (configuration not stated),-16.9%

row,SMILES,"activity change, less the hit threshold"
1,Cn1c(=S)[nH]c2scc(-c3cccs3)c2c1=O,70.4% (active)
2,O=C(O)c1ccc2c3n(nc2c1)-c1ccc(Cl)cc1CO3,-11.6%
3,CSc1nc(-c2ccco2)cc(C(F)(F)F)c1C#N,-9.1%
4,CCCc1nnc(NC(=O)CN2CCOCC2)s1,-18.7%
5,CCN(Cc1ccc(OC)c(F)c1)C(=O)C1CCCO1 (configuration not stated),-7.1%
6,CCOC(=O)C1=C(N)Oc2cc(O)ccc2C1c1cccnc1 (configuration not stated),-24.7%
7,CCN(CC)C(=S)NC(=O)c1ccc(OC)c(Br)c1,-11%
8,O=C(NC(=S)Nc1nc(-c2ccc([N+](=O)[O-])cc2)cs1)c1ccco1,20.1% (active)
9,Cc1cccc(NC(=S)NC(=O)c2ccco2)c1C,54.7% (active)
10,O=C(CN1C(=O)S/C(=C\c2cccs2)C1=O)Nc1ccc(O)c(C(=O)O)c1,-14%
11,Cc1ccc(NC(=O)c2c([N+](=O)[O-])c(C(C)(C)C)nn2C)cc1,-17.2%
12,O=C(NC(=S)N1CCc2ccccc21)c1ccccc1,38.5% (active)
13,CC1Cc2ccccc2N1C(=S)NC(=O)c1cccc(Br)c1 (configuration not stated),121% (active)
14,Cc1ccccc1C(=O)NC(=S)Nc1sc2c(c1C#N)CCC(C)C2 (configuration not stated),-29%
15,COc1ccc(C(=O)NCc2nnc(SCC(=O)NC3CCCCC3)n2C)cc1,-21.9%
16,Cc1cccc(N/C(N)=N/c2nc(C)cc(=O)[nH]2)c1,-13.7%
17,CCOc1ccc(Nc2ccc([N+](=O)[O-])c3nonc23)cc1,-4.2%
18,CC(=O)Oc1c(-c2ccco2)oc2ccccc2c1=O,6.8% (active)
19,CCC(=O)NC(=S)NNC(=O)c1ccccc1[N+](=O)[O-],-19.6%
20,S=C(NCCc1ccccc1)N/N=C/c1c(Cl)cccc1Cl,-18.4%
21,CC(C)OC(=O)CSc1nnc(C2CCCCC2)n1N,-21.8%
22,CC(C)(C)c1csc(NNC(=O)c2ccc(Cl)cc2)n1,-7.6%
23,Cc1cccc(OCC(=O)NC(=S)N2CCCc3ccccc32)c1,-23.9%
24,O=C(CSc1cn(CC(=O)N2CCCC2)c2ccccc12)NCC1CCCO1 (configuration not stated),-27.5%
25,COc1ccc(CN(Cc2cccnc2)C(=S)NCCc2ccccc2)cc1OC,-13.1%
26,Cc1c(Cl)c([N+](=O)[O-])nn1CC(=O)NCC(C)C,-16.4%

row,SMILES,"activity change, less the hit threshold"
1,COc1ccc(/C=C2\SC(c3ccc(C)cc3)=NC2=O)cc1OC,-17.7%
2,COc1ccc(-c2cc(C(=O)Nc3ccccc3SC)no2)cc1,-15.3%
3,COc1cc(-c2nnc(SCC(=O)O)n2-c2ccccc2)cc(OC)c1OC,-13.9%
4,CCC(C)n1c(=S)[nH]c2ccccc2c1=O (configuration not stated),25% (active)
5,S=c1[nH]nc(CSc2nc3ccccc3s2)n1C1CCCCC1,-2.2%
6,COc1ccc(/C=C2\SC(=N)N(c3nccs3)C2=O)cc1OC,-16.2%
7,Cc1cccc(NC(=O)COc2coc(CN3CCN(c4ccccc4)CC3)cc2=O)c1,-22.1%
8,Cn1c(=O)cc(-c2ccccc2)c2ccccc21,-20.4%
9,O=C(CSc1nnc(-c2ccncc2)o1)c1cccc([N+](=O)[O-])c1,-29.3%
10,Nc1cc(-c2ccc(Br)cc2)[nH]n1,-23.7%
11,CCOC(=O)c1sc(NC(=S)NC(=O)c2cccc(OC)c2)nc1C,4.7% (active)
12,Cc1ccc(NC(=O)CSc2nnc(C3CC3)n2CC2CCCO2)c(C)c1 (configuration not stated),-18.6%
13,Cc1ccc(-c2cc(-c3n[nH]c(=S)o3)c3ccccc3n2)cc1,37.2% (active)
14,CCOCCOCN(C#N)c1nc(OC)nc(N(C)C)n1,-20.4%
15,CCN(CC)CCCN1C(=O)c2oc3ccccc3c(=O)c2C1c1cccs1 (configuration not stated),12.9% (active)
16,CCOC(=O)NC(=S)Nc1ccc(C(C)(C)C)cc1,1% (active)
17,COc1ccc(-c2nc(-c3ccccn3)ncc2S(C)(=O)=O)cc1,-15.6%
18,O=C(COc1ccc(Cl)cc1)NNC(=O)C(=O)NC1CCCCC1,-11.2%
19,COc1cccc(/C=N/n2c(SC)nnc2-c2ccccc2)c1O,2.8% (active)
20,O=C(CCc1nc(-c2ccccc2)no1)N1CCCC1,-20.7%
21,COC(=O)c1c(NC(=S)Nc2ccc(F)cc2[N+](=O)[O-])sc2c1CCCCC2,1.5% (active)
22,CCOC(=O)C(=CNc1cc(C)ccn1)C(=O)OCC,-11.3%
23,Cc1nonc1OCCNc1ccc([N+](=O)[O-])cc1,-8.5%
24,ON/C=N/C(=S)Nc1ncc(C(F)(F)F)cc1Cl,26.3% (active)
25,Cc1[nH]n2c(=O)cc(C(C)(C)C)nc2c1-c1ccccc1,14.6% (active)
26,O=C(CSc1cccc[n+]1[O-])C12CC3CC(CC(C3)C1)C2,-11.8%

row,SMILES,"activity change, less the hit threshold"
1,COc1ccc(OC)c(NC(=S)NC(=O)c2ccc(Br)o2)c1,-6.9%
2,O=c1ccc(N=Nc2ccccc2)ccc1O,87.6% (active)
3,CC(C)c1cccc(C(C)C)c1NC(=O)COC(=O)[C@H](C)NC(N)=O,-17.5%
4,CCc1cccc2c1NC(=O)C2(O)CC(=O)c1cccs1 (configuration not stated),-20.9%
5,CCCCn1nnc(NC(=O)c2ccc(-c3cccc([N+](=O)[O-])c3)o2)n1,-21.1%
6,O=C(NC(=S)Nc1cccc(Cl)c1)c1cncc(Br)c1,-16.1%
7,COCCNC(=O)C(c1ccc(C)o1)N(Cc1ccc(OC)cc1)C(=O)Cn1nnc2ccccc21 (configuration not stated),19.1% (active)
8,CCCCn1c(N)c(C(=S)NC(=O)CC(C)(C)C)c(=O)n(C)c1=O,9.2% (active)
9,COc1cccc(NC(=O)c2nn(-c3ccc(OC)cc3OC)c(=O)c3ccccc23)c1,-13.8%
10,CN(CC(=O)Nc1ccc(OC(F)(F)F)cc1)S(=O)(=O)c1cnc[nH]1,-18.2%
11,CC(/C=C1\SC(=S)N(NS(=O)(=O)c2ccccc2)C1=O)=C\c1ccccc1,18.1% (active)
12,CCn1c(O)c(N=NC(=S)NCC2CCCO2)c2ccccc21 (configuration not stated),-9.1%
13,O=C(NNc1c(F)c(F)cc(F)c1F)c1cc2ccccc2oc1=O,-13%
14,CC(C)=CC(=O)OCC(=O)Nc1ccc(SC(F)F)cc1,-15.7%
15,O=C(CCC(=O)Nc1ccccc1)NNC(=O)c1ccco1,-23.9%
16,CCC(Cc1ccccc1)n1c(=S)[nH]c2ccccc2c1=O (configuration not stated),-14%
17,S=c1nc(-c2ccccc2)[nH]c2ccc(Br)cc12,135% (active)
18,O=C(N/N=C/c1cc(Cl)ccc1O)c1ccccc1Br,6.8% (active)
19,Cc1ccc(C)c(N2CCN(S(=O)(=O)c3ccc(-c4ccc(=O)[nH]n4)o3)CC2)c1,-14.6%
20,CCCCOC(=S)NC(=O)c1sc2ccccc2c1Cl,71.2% (active)
21,CCOc1ccc(N(CC)C(=O)COc2cc(=O)n(C)c3ccccc23)cc1,-27%
22,CNC(=O)NC(=O)C(C)N1CCN(C/C=C/c2ccccc2)CC1 (configuration not stated),-19.2%
23,COC(=O)c1ccc(/C=C/c2ccc3cccc(OC)c3n2)cc1,-22.1%
24,O=C(NC(=S)N1CCCCCC1)c1ccc(Cl)cc1Cl,7.1% (active)
